TrxR1 inh – qHTS Assay for Inhibitors of Mammalian Selenoprotein Thioredoxin Reductase 1 (TrxR1): qHTS | recombinant rTrxR1, NADPH fluorescence consumption, selenite substrate | Potency, µM (top dose mostly 114 µM), for inactives: top-dose activity change, negative = inhibition, hits mostly inhibitors | 390,000 tested, 1% active | AID 588453, 2011; also: % is scaled to controls: 0 for no effect and ±100 for the full control effect; nearly all actives have a fitted effect of over 65% in size
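Rat TrxR1 (90 nM in the dispensed reagent) was pre-reduced with 400 uM NADPH for 5 min at room temperature, then incubated with compound for 15 min. After 400 uM selenite was added, NADPH fluorescence (Ex 340/Em 450 nm) was followed for 8 min.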
HEK293 tox – qHTS of GLP-1 Receptor Inverse Agonists: Cytotox Screen; HEK293 cAMP-luciferase reporter cells, luminescence, 24 h; Potency, µM (highest dose often 38.3 µM), for inactives: at the top dose activity change, negative = inhibition, hits mostly inhibitors; 410,000 tested, 0.13% active;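 also: loss of luciferase light is scored as toxicity; % is scaled to controls: 0 for no effect and ±100 for the full control effect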
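Here, cytotoxicity is scored as loss of luminescence. The MLSMR collection was tested on cells seeded in medium containing 10% Nu serum, with a 24 hr compound exposure preceded by 12 hours of culture.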
GLP-1R inv ag – qHTS of GLP-1 Receptor Inverse Agonists (Inhibition Mode). Potency, µM (series often up to 38.3 µM), for the others: top-dose activity change, negative = inhibition, actives largely listed as inhibitors. AID 624417, 2012. 410,000 tested, 1.6% active. HEK293 GLP-1R CRE-luciferase, luminescence, 24 h; GLP-1R form is constitutively active; also: % is scaled to controls: 0 for no effect and ±100 for the full control effect; nearly all actives have a fitted effect of over 55% in size
Target sequence (P43220 whole entry, looked up): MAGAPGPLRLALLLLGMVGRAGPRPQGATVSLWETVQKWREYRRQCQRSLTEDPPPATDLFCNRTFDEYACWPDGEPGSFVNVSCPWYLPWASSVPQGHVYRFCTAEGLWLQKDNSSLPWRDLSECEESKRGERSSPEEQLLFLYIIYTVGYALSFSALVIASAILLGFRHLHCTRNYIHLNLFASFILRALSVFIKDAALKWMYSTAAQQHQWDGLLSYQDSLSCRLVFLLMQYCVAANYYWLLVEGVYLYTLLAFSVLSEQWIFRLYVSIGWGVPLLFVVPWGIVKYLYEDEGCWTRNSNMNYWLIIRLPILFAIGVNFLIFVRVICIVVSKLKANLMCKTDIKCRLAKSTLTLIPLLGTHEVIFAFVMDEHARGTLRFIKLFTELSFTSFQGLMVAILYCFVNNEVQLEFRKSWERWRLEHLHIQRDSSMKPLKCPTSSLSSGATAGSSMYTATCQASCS
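Stable HEK293 clone (constitutively active GLP-1R + cAMP-response luciferase); 200 cells/uL plated, 12 h pre-culture, compound 24 hr, 37 deg C/5% CO2; detection reagent 12 min RT; luminescence.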
TrxR1 substrate – qHTS Assay for Substrates of Mammalian Selenoprotein Thioredoxin Reductase 1 (TrxR1): qHTS; Thioredoxin reductase 1, cytoplasmic (Rattus norvegicus), O89049; purified TrxR1 substrate turnover, NADPH consumption readout; Potency, µM (doses to about 114 µM), for the others: top-dose activity change, negative = substrate turnover; 390,000 tested, 0.01% active; also: % is scaled to controls: 0 for no effect and ±100 for the full control effect; nearly all actives have a fitted effect of over 50% in size
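Rat TrxR1, dispensed at 90 nM, was prereduced with 400 uM NADPH (final) for 5 min at ~22 deg C, then incubated with compound 15 min before 400 uM selenite. A first-read NADPH fluorescence drop versus no-compound background flagged substrates.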
IDH1 R132H inh – qHTS for Inhibitors of mutant isocitrate dehydrogenase 1 (IDH1): qHTS. Isocitrate dehydrogenase [NADP] cytoplasmic (Homo sapiens), O75874. 390,000 tested, 0.093% active. Potency, µM (series often up to 76.6 µM), inactives show at the top dose activity change, negative = inhibition, usual class: inhibitors. IDH1-R132H enzyme, NADPH consumption, diaphorase/resazurin fluorescence; also: % is scaled to controls: 0 for no effect and ±100 for the full control effect; nearly all actives have a fitted effect of over 65% in size
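IDH1-R132H (0.5 ug/mL) preincubated 30 min with compound, then NADPH (0.016 mM) and alpha-KG (2 mM) added; 80 min at RT, pH 7.5. Remaining NADPH coupled via diaphorase/resazurin to fluorescence (540/590 nm); concentration-response curves normalized to no-enzyme control.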
GLP-1R agonist – qHTS of GLP-1 Receptor Agonists | HEK293 GLP-1R CRE-luciferase, luminescence, 4-6 h; cells express a hypersensitive GLP-1R form | Potency, µM (series often up to 45.6 µM), inactives show at the highest dose activation, usual class: activators | 380,000 tested, 0.007% active | AID 624172, 2012; also: % of control where 0% means no effect
* = called active by the depositor; i = inactive; ? = inconclusive; / = not tested or not shown; [ ] = dose if it differs, or a comment. The list is not random: actives were taken first. Their share in the collection is about 2.7%. Calls follow the shape of the dose curve; as a rule, active = well fitted curve in the direction sought with a large enough effect; inconclusive = small, poorly fitted or top-dose-only effect, or another doubt; inactive = no such curve, though single readings can be large; an effect the other way counts as inactive or inconclusive. Potency is read from the fitted curve at half-maximal effect.

SMILES	TrxR1 inh	HEK293 tox	GLP-1R inv ag	TrxR1 substrate	IDH1 R132H inh	GLP-1R agonist
Cc1c(CN(C)C)c2c(n1C)C(=O)c1ccc(Br)cc1-2	-7%	8.9µM*	132%	2%	2%	0%
O=C(CC1S/C(=N/N=C2CCCCCC2)NC1=O)Nc1ccccc1F (stereo unspecified)	17%	?	6%	5%	-1%	0%
Cc1ccc2oc(C(=O)Nc3ccc(S(=O)(=O)N4CCCCC4C)cc3)cc(=O)c2c1 (stereo unspecified)	12%	3%	9%	7%	7%	/
NC(=O)N1c2ccccc2C=Cc2ccccc21	-4%[57.1 µM]	3%	7%	2%[57.1 µM]	5%	9%
Cc1ccccc1C(=O)c1ccccc1C(=O)c1ccccc1	7%[11.4 µM]	1%	?	8%[57.1 µM]	0%	-1%
Cc1ccc(C(=O)CSc2nc(C)cc(=O)[nH]2)cc1	3%	1%	3%	0%	6%	-1%
COC1=C(OC)C(=O)C(CC=C(C)CCC=C(C)CCC=C(C)CCC=C(C)CCC=C(C)CCC=C(C)CCC=C(C)CCC=C(C)CCC=C(C)CCC=C(C)C)=C(C)C1=O	/	/	/	/	/	2%
COc1ccc(C2=NC3(CCCCCC3)N(CC(=O)Nc3cccc(Cl)c3)C2=O)cc1	16%	-26%	11µM*	2%	/	/
CC(C)(C)NC(=O)C(c1cccc2ccccc12)n1c(=O)c(-c2cc3ccccc3[nH]2)nc2ccccc21 (stereo unspecified)	/	i	6.3µM*	/	/	/
CCCNC(=O)C/C(C)=N/NC(=O)C(=O)Nc1ccccn1	63µM*	3%	15%	2%	0%	-1%
CS(=O)(=O)N(CC(=O)NCCSCc1ccccc1)c1cc(C(F)(F)F)ccc1Cl	22%	-13%	11µM*	4%	11%	/
CC(C)n1c(Nc2ccccc2)nc2ccccc21	-7%[57.1 µM]	-9%	11µM*	-6%[57.1 µM]	3%	3%
COc1ccccc1CNC(=O)CCn1c(=O)c2ccccc2n(CC(=O)Nc2ccc(C)cc2C)c1=O	26%	2%	-18%	8%	-2%	-4%
O=C(CC(=O)c1cc(Cl)ccc1O)c1ccccc1	-5%	74%	?	4%	2%	0%
N#Cc1cccc(NC(=S)Nc2ccccc2)c1	45µM*	-14%	8%	-4%	1%	-3%
CC[C@@]1(O)C(=O)OCc2c1cc1n(c2=O)Cc2cc3c([N+](=O)[O-])cccc3nc2-1	/	/	/	/	/	-18%
COc1ccccc1N1CCN(S(=O)(=O)c2cc(-c3cc(C)no3)ccc2C(C)C)CC1	26%	-9%	1µM*	-2%	-5%	5%
CCOCCc1nnc(NC(=O)C(=O)c2cc(C)n(-c3cccc(C)c3)c2C)s1	33%	16%	-13%	15%	0%	/
CCCc1cc(=O)oc2c(CN3CCN(C)CC3)c(O)ccc12	79µM*	123%	?	869%	-8%	2%
CCCCC(=O)Oc1ccc2oc(-c3ccc(OC)cc3)cc(=O)c2c1	91%	-6%	12%	163%	-5%	/
COc1ccc(-c2cc(C3C4C=CCCC4(C)C(=O)N3Cc3ccccc3)ccc2F)cc1 (stereo unspecified)	-5%	/	/	-9%	/	/
Cc1ccc(S(=O)(=O)N2[C@@H](c3ccc(C(C)C)cc3)C(C(=O)O)=C[C@H]2C(C)(C)C)cc1	5%	-16%	10µM*	-6%	4%[38.3 µM]	1%
CCOC(=O)C(=NCCOC)NNc1cc(Cl)ccc1Cl	29%	-9%	2.8µM*	0%	2%	21%
Cc1ccc(C(=O)Sc2cccccc2=O)cc1	0.63µM*	-52%	?	3%[57.1 µM]	-4%	0%
COc1ccc(/C=C/c2onc(C)c2S(=O)(=O)N2CCC(C(=O)N3CCCCCC3)CC2)cc1	30%	18%	5µM*	4%	-5%	2%
SMILES	TrxR1 inh	HEK293 tox	GLP-1R inv ag	TrxR1 substrate	IDH1 R132H inh	GLP-1R agonist
Cc1nc2ccc(S(=O)(=O)NC(CC(C)C)C(=O)N3CCN(c4ccc(F)cc4)CC3)cc2s1 (stereo unspecified)	19%	1%	-22%	-3%	-2%	/
CN(C)CCC(=O)c1cccc(Br)c1	0.32µM*	0%	-7%	0%	-4%	-5%
COC(=O)c1ccccc1NC(=O)CSc1nc(-c2ccccc2)cc(C(F)(F)F)n1	6%	14%	5%	-1%	-10%	/
CCOC(=O)c1cccc(NC(=O)CCS(=O)(=O)c2ccc(Br)s2)c1	5%	4%	9%	-2%	-14%	0%
CCOC(=O)c1ccc(CNc2ncnc3nc[nH]c23)cc1	0%	/	/	7%[0.0914 µM]	/	/
Cc1noc(C)c1COC(=O)c1ccccc1Sc1ccccc1C#N	-18%	-16%	8.9µM*	-15%	10%	10%
CC[C@@]1(c2ccccc2C)C(=O)N(C(=O)OC)N1C(=O)OC	5.6µM*	1%	18%	6%	5%	-5%
Cc1ccccc1NC(=O)c1ccc(F)c(S(=O)(=O)N(C)C2CCCCC2)c1	4%[57.1 µM]	-1%	10µM*	-6%[57.1 µM]	35%	/
COc1ccc(-c2nc3ccccc3s2)cc1NC(=O)c1ccccc1OC	40%	6%	22%	18%	4%	/
CN(C)c1ccc(NC(=O)CCSc2nc(-c3ccco3)cc(C(F)(F)F)n2)cc1	13%	-5%	-19%	-1%	2%	/
O=C(Cn1ncc2c3ccccc3n(Cc3ccc(F)cc3)c2c1=O)N1CCN(c2ncccn2)CC1	56%[57.1 µM]	-14%	13µM*	32%[57.1 µM]	9%	0%
CC(C)Oc1ccc(CNC(=O)c2ccc3nc(Cc4ccccc4)oc3c2)cc1	19%[57.1 µM]	5%	4%	-1%[57.1 µM]	-7%	/
O=C(c1cccc(-c2ccco2)c1)N1CCCC(N2CCN(c3ccc(F)cc3)CC2)C1 (stereo unspecified)	-9%	-3%	10µM*	-4%	7%	-16%
Cc1onc(-c2c(Cl)cccc2Cl)c1C(=O)N1CCN(c2ccc(F)cc2)CC1	-1%[57.1 µM]	-15%	13µM*	-3%[57.1 µM]	0%	11%

Compound activity: PubChem, National Center for Advancing Translational Sciences (NCATS)
